Measurements: PubChem BioAssay (EPA / NIEHS)
Active and inactive are the calls of the source. Rule for the calls: active = hit-call score of the fitted dose curve at least 0.9, where 1 is the maximum; inactive = score below 0.9.

Test: ATG_ISRE_CIS: Attagene CIS-FACTORIAL HepG2 Assay for human Interferon Regulatory Factor 1 (IRF1) binding to an Interferon-Stimulated Response Element (ISRE) (AID 2282948)
Details: HepG2 ISRE cis-reporter (Attagene), mRNA transcription readout; actives raise or lower the signal
Description: ATG_CIS is a cell-based, multiplexed-readout assay that uses HepG2, a human liver cell line, with measurements taken at 24 hours after chemical dosing in a 24-well plate.ATG_ISRE_CIS is one of 52 assay component(s) measured or calculated from the ATG_CIS assay. It is designed to make measurements of mRNA induction, a form of inducible reporter, as detected with fluorescence intensity signals by Reverse transcription polymerase chain reaction (RT-PCR) and Capillary electrophoresis technology.Data from the assay component ATG_ISRE_CIS was analyzed into 1 assay endpoint. This assay endpoint, ATG_ISRE_CIS, was analyzed with bidirectional fitting relative to DMSO as the negative control and baseline of activity. Using a type of inducible reporter, measures of mRNA for gain or loss-of-signal activity can be used to understand the reporter gene at the transcription factor-level as they relate to the gene IRF1. Furthermore, this assay endpoint can be referred to as a primary readout, because this assay has produced multiple assay endpoints where this one serves a reporter gene function. To generalize the intended target to other relatable targets, this assay endpoint is annotated to the dna binding intended target family, where the subfamily is interferon regulatory factors.
Human liver HepG2 cells are transiently transfected with multiple reporter transcription units (MRTUs) in 6-well plates using FuGene 6 reagent (Roche; 3 ml FuGene/1 mg DNA). The MRTU constructs are regulated by a cis-regulating element (promoter). […] A major difference between the CIS and TRANS system is that in CIS activities of endogenous TFs are measured, whereas the TRANS assay evaluates changes in activities of exogenous, chimeric NR-Gal4 proteins. […] At the end of 24 hour incubation, total RNA was isolated using TriZol reagent (Invitrogen). The isolated RNA is then reverse-transcribed using oligo(dT) primer and Mo-MLV reverse transcriptase (Invitrogen) with DNAse I (Ambion) treatment for 30 min. The one-tenth of the produced cDNA was amplified by PCR using Taq DNA polymerase (Invitrogen) and two reporter sequence-specific primers. The PCR products were fluorescently labeled by primer extension with 6-arboxyfluorescein (6-FAM) 5'-labeled reporter sequence-specific primer (2 min at 95 C, 20 s at 68 C and 10 min at 72 C) and these products were digested with 5U of HpaI (New England Biolabs) for 2h at 37 C. The fragments were purified using Qiaquick PCR columns (Qiagen), analyzed on an ABI 3130xL genetic analyzer (Applied Biosystems) with peak positions identified by using a set of X-rhodamine (ROX)-labeled MapMarker1000 molecular weight standards (BioVentures). The raw capillary electrophoresis data was processed using Attagraph software (Attagene).
With `O=C(O)c1cc(O)c2ccccc2c1O` the outcome was “inactive”.
With `CCCCOC(=O)CCC(C)=O` the outcome was “inactive”.
In the case of `CC1(C)CCC[C@]2(C)[C@H]3CC(=O)O[C@]3(C)CC[C@@H]12`, the outcome is reported as “inactive”.
With `CC(=O)CCC1=C(C)CCCC1(C)C` the outcome was “inactive”.
In the case of `CCc1cccc(C)c1N`, the outcome is reported as “inactive”.
For `CCC(C)N` (stereo not given), the outcome was “inactive”.
For `CCCCC(CC)COS(=O)(=O)O` (stereo not given), the outcome was “inactive”.
For `CC(=O)OC(C)c1ccccc1` (stereo not given), the outcome was “inactive”.
For `CCCCNS(=O)(=O)c1ccccc1`, the outcome was “inactive”.
With `CCCCNC(=S)NCCCC` the outcome was “inactive”.
With `CC(C)[N+](C)(CCOC(=O)C1c2ccccc2Oc2ccccc21)C(C)C` the outcome was “inactive”.
With `C/C=C/C=C/CCCCCCCO` the outcome was “inactive”.
For `CCCCC1C(=O)N(c2ccccc2)N(c2ccccc2)C1=O`, the outcome was “inactive”.
In the case of `CCC1COC(=O)O1` (stereo not given), the outcome is reported as “inactive”.
For `CC(=O)OC1CCCCC1C(C)(C)C` (stereo not given), the outcome was “inactive”.
In the case of `CCCCCCCCCCCC(=O)N(C)CC(=O)O`, the outcome is reported as “inactive”.
With `CCCCCCCCCCCCC` the outcome was “inactive”.
In the case of `CC(C)(CO)COC(=O)C(C)(C)CO`, the outcome is reported as “inactive”.
In the case of `Cc1cc(=O)[nH]c(=O)[nH]1`, the outcome is reported as “inactive”.
In the case of `CCC[Si](OC)(OC)OC`, the outcome is reported as “inactive”.
In the case of `CCC(C)C(=O)OC` (stereo not given), the outcome is reported as “inactive”.
For `Nc1ccc(O)c([N+](=O)[O-])c1`, the outcome was “inactive”.
In the case of `O=c1c(O)c(-c2ccc(O)cc2O)oc2cc(O)cc(O)c12`, the outcome is reported as “inactive”.
For `COc1nccnc1CC(C)C`, the outcome was “inactive”.
With `CO[Si](CCCS)(OC)OC` the outcome was “inactive”.
With `c1ccc2c(c1)[nH]c1ccccc12` the outcome was “inactive”.
With `CC(C)(c1ccccc1)c1ccc(Nc2ccc(C(C)(C)c3ccccc3)cc2)cc1` the outcome was “inactive”.
For `[Cl][Eu]([Cl])[Cl]`, the outcome was “inactive”.
For `Nc1ccc(Cl)c(N)c1`, the outcome was “inactive”.
With `C=CCNCC=C` the outcome was “inactive”.
In the case of `CN(C)Cc1cc(CN(C)C)c(O)c(CN(C)C)c1`, the outcome is reported as “inactive”.
For `COC(OC)(C(=O)c1ccccc1)c1ccccc1`, the outcome was “inactive”.
For `CC(C)c1ccc(O)c(C(C)C)c1`, the outcome was “inactive”.
In the case of `CC(C)(C)NC(=O)[C@H]1CC[C@H]2[C@@H]3CC[C@H]4NC(=O)C=C[C@]4(C)[C@H]3CC[C@]12C`, the outcome is reported as “inactive”.
In the case of `CC(=O)OCCc1ccccc1`, the outcome is reported as “inactive”.
In the case of `COc1cc(C)ccc1O`, the outcome is reported as “inactive”.
With `CC(C)CCCCCOC(=O)CS` the outcome was “inactive”.
In the case of `CCCCCCCCCCCCCc1ccccc1`, the outcome is reported as “inactive”.
With `C1CNCCN1` the outcome was “inactive”.
For `CC/C=C\CCOC(=O)c1ccccc1O`, the outcome was “inactive”.
